The values that follow come from PubChem BioAssay (NCI).

Holding throughout (assay): NCI-60 one-dose screen, 48 h (100 = growth as untreated, 0 = no growth, -100 = all killed)
Common to all, as to conditions: 10 µM unless noted

For test [1], the system named is HCT-15 colon.
Test [2] has as its system HT29 colon.
Test [3] has as its system SNB-75 CNS.
For test [4], the system named is SNB-19 CNS.
In test [5] the test system is U251 CNS.
Test [6] relates to PC-3 prostate.
Test [7] relates to SK-MEL-5 melanoma.
Test [8] deals with UACC-62 melanoma.
Test [9] relates to LOX IMVI melanoma.
Test [10] relates to SK-MEL-28 melanoma.

About 83,000 compounds went through this panel and 20% of them were active in at least one assay; those are over-represented in the sample as a whole.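 The test compound was applied at a single concentration to cells in 96-well plates for 48 hours, and percent growth was recorded.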 Unmarked numbers belong to inactive results. Calls of active or inactive are those of the source. Rule for the calls: active = growth percent below 10; inactive = the rest.

For `CC1CCc2cc(F)cc3c(=O)c(C(=O)O)cn1c23` (stereo not given), the growth was 105% in test [1]; 116% in test [2]; 109% in [3]; 93.1% in test [4]; 101% in [5]; 96.6% in [6]. For the same compound, the growth in test [7] was 102%; in test [8] it was 92.8%; in test [9], 69.1%; in test [10], 120%.

Consider `NC(CCCC(N)C(=O)c1ccccc1)C(=O)O` (stereo not given), for which the growth in test [1] was 107%; in [2], 73.3%; in test [3], 97.1%; in test [4], 110%; in test [5] it was 102%; in [6] it was 83.3%. Moreover, the growth in [7] is 107%; in test [8] it was 99.9%; in test [9], 99.8%; in test [10], 103%.

For `CN(C)c1ncc(C#Cc2c(F)cccc2F)c2ccccc12`, the growth is 88.1% in test [1]; 70.6% in [2]; 108% in test [3]; 88.8% in test [4]; 80% in test [5]; 75.7% in test [6]. Moreover, the growth in test [7] was 83.5%; in test [8] it was 71.4%; in test [9], 85.2%; in test [10], 102%.

Regarding `O=C(Nc1ccccc1F)Nc1ccccc1Cl`, the growth in test [1] was 106%; in test [2] it was 91%; in test [3], 85.7%; in test [4], 97.1%; in test [5] it was 92.3%; in [6] it was 108%. The growth in test [7] is 84%; in test [8], 73.2%; in test [9] it was 93.3%; in [10], 96.9%.

As for `O=C(Nc1ccc(-n2ccc3c(NC(=O)c4ccccc4)nccc32)cc1)c1cccc(C(F)(F)F)c1`, the growth in test [1] was 14.1%; in test [2] it was 2.7% (active); in test [3] it was 43.9%; in test [4], 37.4%; in test [5], 17.7%; in [6], 40.4%. For the same compound, the growth in test [7] was 16.5%; in test [8], 35.4%; in test [9] it was 6.29% (active); in test [10], 48.1%.

Take `OCCOCC(F)(F)F`: the growth is 108% in [1]; 105% in [2]; 88.3% in test [3]; 117% in [4]; 105% in [5]; 97.8% in test [6]. In addition, the growth in test [7] was 107%; in [8], 113%; in test [9], 112%; in test [10], 98.5%.

As for `CN(C)CC/C=C1\c2ccccc2Sc2ccc(Cl)cc21`, the growth is 78.9% in test [1]; 30.6% in [2]; 52.4% in [3]; 85.2% in test [4]; 49.5% in test [5]; 65% in test [6]. Besides, the growth was 34.1% in test [7], 47.1% in [8], 53.6% in [9] and 55.9% in test [10].

On to `COc1cc2ncn3c(=O)c4c5c(sc4nc3c2cc1OC)CCCCC5`, for which the growth is 107% in [1]; 112% in test [2]; 73.2% in [3]; 102% in test [4]; 102% in [5]; 90.9% in test [6]. The growth in test [7] is 94.9%; in test [8], 93.7%; in test [9] it was 88.2%; in [10], 107%.

As to `O=[N+]([O-])c1ccccc1NC1c2ccccc2Oc2ccccc21`, the growth in [1] was 37%; in test [2], 11%; in [3], 69.5%; in test [4], 68.7%; in [5], 40.9%; in [6], 56.1%. Moreover, the growth was 46% in test [7], 48.7% in test [8], 65.1% in test [9] and 69.3% in [10].

Consider `O=C(Nc1ccc(-n2cc(-c3ccncc3)c(-c3ccc(O)c(Cl)c3)n2)cc1)Nc1cccc(Cl)c1Cl`, for which the growth in [1] is 43.1%; in test [2] it was 1.45% (active); in test [3], 72.5%; in test [4] it was 71.9%; in test [5] it was 39.7%; in test [6], 29%. Besides, the growth in [7] is 31.2%; in test [8], 89.5%; in test [9], 52.8%; in test [10], 60.3%.

Take `Fc1ccc(/C=N/n2c(-c3cc(Cl)cc(Cl)c3Cl)nn(CNc3ccc(Cl)nn3)c2=S)cc1`: the growth is 110% in [1]; 103% in test [2]; 99.4% in [3]; 101% in test [4]; 90% in test [5]; 86.7% in test [6]. The growth in [7] was 102%; in test [8], 86.7%; in [9] it was 96.8%; in test [10] it was 108%.

As to `CNCCCOc1c(Br)cc(CCNC(=O)/C(Cc2cc(Br)c(OC)c(Br)c2)=N/O)cc1Br`, the growth is -58.3% (active) in test [1]; -48.2% (active) in [2]; 8.28% (active) in test [3]; -23% (active) in [4]; -84% (active) in test [5]; -40.4% (active) in test [6]. The growth in test [7] is -90.2% (active); in test [8], -47% (active); in test [9], -80.1% (active); in test [10], -64.2% (active).

`Cc1cn(-c2cc(C(=O)Nc3cccc(-n4ccc5c(NC(=O)c6ccccc6)nccc54)c3)cc(C(F)(F)F)c2)cn1`: the growth in test [1] was 4.61% (active); in test [2], -41.2% (active); in test [3], 27.2%; in [4], 28.9%; in test [5], -3.87% (active); in test [6] it was 18.5%. Also, the growth in [7] was -54.5% (active); in test [8], 27.1%; in test [9], 5.46% (active); in [10], 33.3%.
